Measurements taken from PubChem BioAssay (NCI).
This is part of a sample that, as a whole, favours compounds with a hit. Of some 79,000 tested, about 15% had one in any assay. Values without a mark were called inactive. Calls of active or inactive are those of the source. Rule as the data show it: active = growth inhibition above about 70%; inactive = the rest. Where a SMILES comes first, the peptide text is derived from it. The star is where a group is joined. Boc = CC(C)(C)OC(=O)*; OcHex = C1CCC(O*)CC1

How the values were obtained:
[1] = NCI Yeast Anticancer Drug Screen. Data for the rad50 strain (AID 155);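 also: 0% = growth of vehicle-only cultures of the same strain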; settings: S. cerevisiae rad50 strain growth inhibition; at 50.0 µM; active compounds read high
In short: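 Cells are treated with compound, grown, and their growth is then scored against vehicle-only cultures of the same repair-deficient yeast strain.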

[2] = NCI Yeast Anticancer Drug Screen. Data for the mec2-1 strain (AID 157); settings: S. cerevisiae mec2-1 strain, at 50.0 µM, active compounds read high
In short: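 Yeast mec2-1 mutant treated with compound. Readout: growth inhibition vs vehicle controls.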

[3] = NCI Yeast Anticancer Drug Screen. Data for the sgs1 mgt1 strain (AID 161);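 also: 0% = growth of cultures given vehicle only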; settings: S. cerevisiae sgs1 mgt1 strain, at 50.0 µM, active compounds read high
In short: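 Inhibition of yeast growth, normalised to vehicle-treated controls, is reported for a strain bearing genetic alterations in DNA damage repair.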

[4] = NCI Yeast Anticancer Drug Screen. Data for the cln2 rad14 strain (AID 165);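 also: 0% = growth equal to vehicle treated cultures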; settings: S. cerevisiae cln2 rad14 strain, at 50.0 µM, active compounds read high
In short: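 cln2 rad14 yeast strain; compound exposure; growth inhibition read vs vehicle controls.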

[5] = NCI Yeast Anticancer Drug Screen. Data for the bub3 strain (AID 167); settings: S. cerevisiae bub3 mutant strain, at 50.0 µM, active compounds read high
In short: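 Part of a panel of yeast mutants defective in DNA damage repair or cell cycle regulation. Each strain is grown with compound, and inhibition is calculated relative to solvent-treated cultures.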

[6] = NCI Yeast Anticancer Drug Screen. Data for the mlh1 rad18 strain (AID 175); settings: S. cerevisiae mlh1 rad18 strain growth inhibition; at 50.0 µM; active compounds read high
In short: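 Yeast w/ defined DNA-repair lesions; compound exposure; growth vs vehicle controls → % inhibition.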

SMILES	growth inhibition [1] [%]	growth inhibition [2] [%]	growth inhibition [3] [%]	growth inhibition [4] [%]	growth inhibition [5]	growth inhibition [6] [%]
c1ccc2n[nH]nc2c1	19.1	-10.9	7.3	2.2	-4.8%	16.9
CCOC(=O)[C@H](C)OC(=O)[C@@](C)(NC(=O)c1ccccc1C(=O)OC)[C@@H]1NC=C(C(=O)OC)CS1	-2.15	26.9	11.2	14.4	29%	5.8
CCOC(=O)CNC=O	33.5	-6.1	-2.7	26.4	-1.8%	8.55
COc1ccc(NC(=O)CCc2cc(C(C)(C)C)n[nH]2)cc1	-22.1	-15.8	-3.8	12.6	-16.7%	-8.5
O=C1CCSC(=S)N1c1ccc(F)cc1	7.15	-1.4	2.2	-32.5	-22.9%	6.2
COc1nc2[nH]ccc2c(=O)[nH]1	-23.8	-25.2	-31.8	3.15	-11.3%	-11.1
CC(=O)Oc1c(C(OC(C)=O)OC(C)=O)ccc([N+](=O)[O-])c1OC(C)=O	34.1	28.9	36.5	5.5	9.3%	18.9
CC(=O)O[C@H]1CC[C@@]2(C)C(=CC[C@H]3[C@@H]4CC[C@H](c5cc(C(F)(F)F)n(C(C)=O)n5)[C@@]4(C)CC[C@@H]32)C1	11.3	-6.7	-40.6	2.55	-19.6%	12.4
COc1cc(CNC(=O)CCCCCCCCCCSSCCCCCCCCCCC(=O)NCc2ccc(O)c(OC)c2)ccc1O	-20.4	-32.8	-22.9	5.9	-13.3%	-24.8
CC(C)CC(NC(=O)OC(C)(C)C)C(=O)NC(CCC(=O)OC1CCCCC1)C(N)=O (stereo not drawn) (Boc-Leu-Glu(OcHex)-NH2; configuration not given here)	-4.8	-12.4	-8	1.5	3.4%	8.75
CCOC(=O)c1[nH]c(-c2ccc(OC)cc2)c(C(=O)OCC)c1-c1ccccc1	38.6	-4.7	28.8	-0.2	3.05%	24.1
CCCCCCCCCCc1ccc(CCCCCCCCCC)cc1	7	7.2	4.6	-4.55	2.05%	-7.9
Cc1ccc(NC(=O)c2ccccc2[N+](=O)[O-])cc1	12.5	15.8	0.1	20.4	-2.1%	-10.2
COc1cc2c(cc1O)C(Cc1ccccc1)N(C)CC2O (stereo unspecified)	-12.6	-4.7	-4	-5.7	-7.55%	0
CCc1c(-c2ccccc2)[nH]c(=S)c(C#N)c1C	-8.7	-1.5	26.6	2.7	-1.1%	-3.9
CC(=O)c1cc2c(Br)cccc2oc1=O	-38	-42.4	-32.5	-3.3	-42.9%	-36.2
C[Si](C)(C)N1CCCC1	-22.1	-26.9	-16.8	12.4	3.5%	-6.85
O=C1C2=C(Nc3ccccc3N2)OC1c1ccccc1Cl (stereo unspecified)	-0.95	-11.7	-22.1	6.7	-21.8%	4
CCOc1ccc2ccc3ccccc3c2c1NC(C)=O	10.4	2.3	12.2	32	3.6%	6.25
BrCCOc1ccccc1	19.4	8	-28.6	-29.5	-8.3%	-25.5
COC(=O)C1(C2(C(=O)OC)NC(C)=C(c3ccccc3)C(=O)O2)NC(C)=C(c2ccccc2)C(=O)O1 (stereo unspecified)	15.2	-7.3	-6.95	8.3	-5.15%	15

SMILES	growth inhibition [1] [%]	growth inhibition [2] [%]	growth inhibition [3] [%]	growth inhibition [4] [%]	growth inhibition [5]	growth inhibition [6] [%]
CC(=O)Oc1ccc(C(C)(C)C)cc1C	6.05	-10.1	-9.45	-6.85	0.35%	-21.1
CC(C)C1=C(Cc2ccccc2)C(=O)O/C1=C\c1cc(Cl)c(O)c(Cl)c1	19.9	8	24.6	25.6	32.5%	-30.9
O=C(/C=C/c1ccco1)N1CCN(Cc2ccccc2)CC1	3.7	8.15	23	32.2	53%	14.4
Cc1cc(/C=C2\SC(=S)NC2=O)cc(C)c1O	1.65	0.8	24.6	13.1	22.8%	13.7
CSc1ncc(C#N)c2nc(-c3ccccc3)nn12	5.6	13.9	3.35	8.1	12.1%	18.3
Cc1cc(Cl)ccc1N=NC(=O)NNc1ccc(Cl)cc1C	35.2	-15.2	-7.05	-21.9	-7.2%	-19.5
COc1cc2oc(-c3ccc(O)cc3)c(OC3OC(C)C(O)C(O)C3O)c(=O)c2c(O)c1OC (stereo unspecified)	0.45	-13.8	-15.6	9.4	-7.95%	-74.6
CNC(C#N)c1ccco1 (stereo unspecified)	11.3	-17.2	16	8.4	13.4%	22.1
CC(=O)CSc1cc(C)c2ccccc2n1	-6.6	-7.35	-11.1	-10.8	-13.1%	1.05
COC[C@@H](N=CN1CCc2cc(OC)c(OC)cc2C1)C(C)(C)C	-31.2	-18.2	-14.6	13	-11.3%	-17
CN(C)c1ccc(/C=C/C=C/C(=O)c2ccccc2)cc1	-5.35	16.2	-0.1	5.55	-13.8%	-7.4
COc1ccc(C2(C(=O)O)CC(C)=C(C)CC2C(=O)O)cc1 (stereo unspecified)	-1.45	-9.05	-5.25	0.6	-11.7%	7
O=COCc1ccc2c(c1)OCO2	35.3	36.9	22.9	15.2	10.1%	27.8
O=[N+]([O-])c1cccc(-c2csc(N=Nc3c(O)[nH]c4ccccc34)n2)c1	-29.6	-8.9	-0.3	-12.9	14.2%	13.3
COC(=O)c1ccccc1OC(C)=O	9.8	11.4	-0.4	13.8	1.5%	-10.7
O=C(OCc1ccccc1)N1CCCCC1	7.9	-2.65	5.45	-13.2	22.2%	-1
C=CCNC(=S)NCc1cccc2ccccc12	-3.45	36.3	34.1	-28.1	32.4%	21.1
C=C(CCC(Cl)C(COS(=O)(=O)c1ccc(C)cc1)OC(CCCO[Si](c1ccccc1)(c1ccccc1)C(C)(C)C)OCC)[Si](C)(C)C (stereo unspecified)	68.2	65.7	60.6	69.1	73% (active)	58.4
CC1(C)CC(=O)C(/C=N/C(=S)NCCc2ccccc2)=C(O)C1	-22.8	-53.4	-21.3	-2.85	-14.8%	-7.6
O=C(O)CCC(NC(=O)CCC(NC(=O)OCc1ccccc1)C(=O)OCc1ccccc1)C(=O)OCc1ccccc1 (stereo unspecified)	-13.1	-31.5	-10.6	9.2	5.4%	-10.8
